Reference: PubChem BioAssay (NCATS)
Inconclusive results are not listed. The source made the active and inactive calls. Unless noted, calls follow the shape of the dose curve; as a rule, active = well fitted curve in the direction sought with a large enough effect; inconclusive = small, poorly fitted or top-dose-only effect, or another doubt; inactive = no such curve, though single readings can be large; an effect the other way counts as inactive or inconclusive.

Columns and labels:
[1] = target: Protein phosphatase 1D (Homo sapiens) (UniProt O15297); assay: RapidFire Mass Spectrometry qHTS Assay for Modulators of WT P53-Induced Phosphatase 1 (WIP1) (AID 1347424);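 also: amount of dephosphorylated VEPPL-S-QETFS peptide product formed by WIP1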; also: potency is read from the fitted curve at half-maximal effect
Procedure, shortened: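 Mass-spectrometric measurement of dephosphorylated peptide after a 5 min room-temperature reaction of 10 nM WIP1 with 2 uM phosphopeptide, following 1 h compound preincubation in 30 mM MgCl2 buffer.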

[2] = Primary qHTS for inhibitors of SARS-S pseudo-typed particle cell entry (AID 1479145; calls by dose curve; also: nearly all actives have a fitted effect of over 45% in size)
[3] = Primary qHTS for Huh7 cytotoxicity: counterscreen for inhibitors of MERS-S pseudotyped particle cell entry (AID 1479147; calls by dose curve)
[4] = Primary qHTS for inhibitors of MERS-S pseudo-typed particle cell entry (AID 1479149; calls by dose curve; also: nearly all actives have a fitted effect of over 60% in size)
[5] = Primary qHTS for Vero E6 cytotoxicity: counterscreen for inhibitors of SARS-S pseudo-typed particle cell entry (AID 1479150; calls by dose curve)
[6] = Primary qHTS for inhibitors of La Crosse Virus (LACV) - induced cell death in SH-SY5Y cells (AID 1508616);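 also: top concentration of the series differs between compounds; 0% = infected DMSO wells and 100% = uninfected DMSO wells; higher means more rescue of cells from virus-induced death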
Procedure, shortened: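 SH-SY5Y, 6000 cells/well; cpd via pin tool in DMSO; LACV 0.01 MOI; 6 d 37C 5% CO2; ATPLite, 5 min RT; luminescence normalized to ±virus DMSO controls.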

[7] = target: Calcium and integrin-binding protein 1 (Homo sapiens) (UniProt Q99828); assay: Primary qHTS for Identification of Calcium Integrin Binding Protein 1 (CIB1) Competitor (AID 1508620);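 also: GST tagged CIB1 binding a fluorescein labelled alphaIIb integrin peptide tracer; top concentration of the series differs between compounds; % is scaled to controls: 0 for no effect and ±100 for the full control effect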
Procedure, shortened: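 Fluorescence polarization competition: CIB1-GST (1 uM final) preincubated with compound 15 min at room temperature, then FITC-labeled alphaIIb peptide (100 nM final) added for another 15 min. Polarization read at Ex 480/Em 540.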

[8] = A High-Content qHTS Against Drug Library for the Identification of Small Molecules that Inhibit DYT1 Early Onset Primary Dystonia-Associated Cell Pathology (AID 1645839; calls by dose curve; also: series mostly up to about 46 µM)
Procedure, shortened: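 Induced EGFP-delE TorsinA cells are imaged after 48 h of compound treatment. Punctate fusion-protein distribution gives the %pathology value, while nuclei counts flag toxicity. Wild-type EGFP-hTOR1A cells define the normal pattern.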

[9] = target: Calcium and integrin-binding protein 1 (Homo sapiens) (UniProt Q99828); assay: Confirmatory qHTS for Identification of Calcium Integrin Binding Protein 1 (CIB1) Competitor (AID 1508617); also: nearly all actives have a fitted effect of over 65% in size; also: potency is read from the fitted curve at half-maximal effect
Procedure, shortened: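 Fluorescence polarization competition: CIB1-GST (1 uM final) in 5 mM HEPES pH 7.4, 125 mM NaCl, 5 mM CaCl2, 0.01% Tween20 preincubated 15 min RT with compound (up to 114 uM), then FITC-alphaIIb peptide (100 nM) added, 15 min RT.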

[10] = Primary qHTS for small molecule stabilizers of the endoplasmic reticulum resident proteome: Secreted ER Calcium Modulated Protein (SERCaMP) assay (AID 1508630); also: % is scaled to controls: 0 for no effect and ±100 for the full control effect
Procedure, shortened: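 The SH-SY5Y reporter protocol was run at 3 concentrations up to 38.3 uM (primary) or 11 concentrations (follow-up): 16 h compound, 100 nM thapsigargin for 4 h, then extracellular luciferase luminescence.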

[11] = target: Protein phosphatase 1D (Homo sapiens) (UniProt O15297); assay: Rhodamine-PBP qHTS Assay for Modulators of WT P53-Induced Phosphatase 1 (WIP1) (AID 1347425); also: % of control where 0% means no effect
Procedure, shortened: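 Read-out: Rhodamine-PBP fluorescence (ex 525/em 598 nm) for released Pi, read each minute for 11 min after adding 10 uM VEPPL-pS-QETFS; signal taken as f1 minus pre-substrate f0. Enzyme 5 nM WIP1 with 1 hr room-temperature compound preincubation.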

[12] = Counterscreen qHTS for small molecule stabilizers of the endoplasmic reticulum resident proteome: GLuc-NoTag assay (AID 1508627);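 also: series mostly up to about 76 µM; 0% = thapsigargin alone and -100% = DMSO vehicle control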
Procedure, shortened: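 Secreted GLuc lacking the SERCaMP modification is measured in SH-SY5Y cells exposed to compound for 19 h and then to thapsigargin (100 nM, 4 h) to deplete ER calcium; hits retested at 11 concentrations, up to 76.6 uM.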

[13] = Confirmatory qHTS for small molecule stabilizers of the endoplasmic reticulum resident proteome: Secreted ER Calcium Modulated Protein (SERCaMP) assay (AID 1508628); also: nearly all actives have a fitted effect of over 40% in size; also: potency is read from the fitted curve at half-maximal effect
Procedure, shortened: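 Reporter secretion upon ER calcium depletion (100 nM thapsigargin, 4 h, 37C) is measured as medium luminescence with coelenterazine, after 16 h compound pretreatment of SH-SY5Y-GLuc-SERCaMP cells; primary at three concentrations up to 38.3 uM, follow-up at 11 (up to 76.6 uM).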

[14] = Cell Viability qHTS for small molecule stabilizers of the endoplasmic reticulum resident proteome (AID 1508629); conditions: cell viability counter-screen, 100 nM thapsigargin for final 4 h;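 also: human SH-SY5Y neuroblastoma cells carrying the GLuc-SERCaMP reporter; compound exposure about 46 h in total before the viability read; % is scaled to controls: 0 for no effect and ±100 for the full control effect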
[15] = Validation qHTS assay for inhibitors of Activation Induced Cytidine Deaminase (AID): UDG Counterscreen signal (AID 1347427); also: 0% is about no effect
Procedure, shortened: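 Fluorescence at 560 nm excitation, 665 nm emission reports UDG signal after 250 mM NaOH (2x) addition and 30 min. Enzymes (AID 1 uM, UDG 2 U/mL, at 4/3x) preincubated 10 min with compound, then 4 h with 4x 250 nM DJC20/DJC23 substrate at room temperature.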

Chain of Protein phosphatase 1D (Homo sapiens) (O15297 whole entry, looked up): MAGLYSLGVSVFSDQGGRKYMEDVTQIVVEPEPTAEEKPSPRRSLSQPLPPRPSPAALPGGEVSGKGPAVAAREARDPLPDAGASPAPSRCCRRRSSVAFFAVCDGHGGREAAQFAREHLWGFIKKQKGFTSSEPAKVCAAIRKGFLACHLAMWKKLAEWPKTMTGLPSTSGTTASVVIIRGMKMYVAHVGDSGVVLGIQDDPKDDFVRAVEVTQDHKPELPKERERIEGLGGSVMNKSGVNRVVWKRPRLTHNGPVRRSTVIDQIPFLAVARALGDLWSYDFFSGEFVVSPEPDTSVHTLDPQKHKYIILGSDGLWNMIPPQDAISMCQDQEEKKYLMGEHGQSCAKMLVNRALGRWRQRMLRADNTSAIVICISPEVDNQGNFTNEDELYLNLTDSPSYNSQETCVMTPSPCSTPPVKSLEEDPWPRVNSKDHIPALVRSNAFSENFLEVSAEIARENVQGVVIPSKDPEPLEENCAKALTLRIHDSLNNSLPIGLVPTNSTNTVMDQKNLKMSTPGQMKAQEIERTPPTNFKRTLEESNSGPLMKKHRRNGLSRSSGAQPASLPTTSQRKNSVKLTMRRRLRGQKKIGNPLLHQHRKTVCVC
Chain of Calcium and integrin-binding protein 1 (Homo sapiens) (Q99828 whole entry, looked up): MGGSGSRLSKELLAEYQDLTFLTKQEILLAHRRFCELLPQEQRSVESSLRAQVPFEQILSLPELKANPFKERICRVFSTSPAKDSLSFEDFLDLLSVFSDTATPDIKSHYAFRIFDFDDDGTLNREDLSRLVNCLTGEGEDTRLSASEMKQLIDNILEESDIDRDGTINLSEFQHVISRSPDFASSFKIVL

C#CC(O)(C=CCl)CC (stereo unspecified)
inactive: Potency [1] | Potency [2] | Potency [3] | Potency [4] | Potency [5] | outcome [6] | Potency [7] | outcome [8]

CCOC(=O)CC(SP(=S)(OC)OC)C(=O)OCC (stereo unspecified)
inactive: Potency [1] | Potency [3] | Potency [4] | Potency [5] | outcome [6] | Potency [7] | outcome [8]
active: Potency [9] 100 µM

CC(C)(C)c1ccc(O)cc1
inactive: Potency [1] | Potency [2] | Potency [4] | outcome [6] | outcome [8]

COP(=S)(OC)SCN1C(=O)c2ccccc2C1=O
inactive: Potency [1] | Potency [3] | Potency [4] | Potency [5] | outcome [6] | Potency [10] | outcome [8]

NNc1ccccc1
inactive: Potency [1] | outcome [11] | outcome [6] | Potency [7] | outcome [12] | Potency [13] | max response [14] -1.1%

COC(=O)[C@@H](N)CCCN/C(N)=N/[N+](=O)[O-]
inactive: Potency [1] | outcome [6] | Potency [7]

O=C1OC(c2ccc(O)c(S(=O)(=O)O)c2)(c2ccc(O)c(S(=O)(=O)O)c2)c2c(Br)c(Br)c(Br)c(Br)c21
inactive: Potency [2] | Potency [3] | Potency [4] | Potency [5] | outcome [6] | Potency [9] | Potency [10] | outcome [8]
active: Potency [1] 10 µM

COc1cc(OC)c(OC)cc1C=O
inactive: Potency [1] | outcome [11] | outcome [6] | Potency [7]

COP(=S)(OC)Oc1ccc(SC)c(C)c1
inactive: Potency [1] | Potency [2] | Potency [3] | Potency [4] | Potency [5] | outcome [6] | Potency [7]

CCC1(c2ccccc2)C(=O)N(COC)C(=O)N(COC)C1=O
inactive: Potency [1] | outcome [11] | outcome [6] | Potency [7] | Potency [10]

NC(=O)CS(=O)C(c1ccccc1)c1ccccc1 (stereo unspecified)
inactive: Potency [1] | outcome [11] | outcome [6] | Potency [7]

CC(C(=O)c1ccccc1)N(C)C (stereo unspecified)
inactive: Potency [1] | outcome [11] | outcome [6] | Potency [7] | outcome [8]

CCN[C@@H](C)Cc1cccc(C(F)(F)F)c1
inactive: Potency [1] | outcome [11] | outcome [6] | Potency [7] | outcome [8]

C[C@]12CCC(=O)C=C1CC[C@@H]1[C@@H]2CC[C@@]2(C)[C@H]1CC[C@]2(C)O
inactive: Potency [1] | outcome [11] | outcome [6] | Potency [7]

CCOP(=S)(OCC)Oc1ccc2c(C)c(Cl)c(=O)oc2c1
inactive: Potency [1] | Potency [3] | Potency [4] | Potency [5] | outcome [6]

CC(C)=CC1C(C(=O)OCN2C(=O)C3=C(CCCC3)C2=O)C1(C)C (stereo unspecified)
inactive: Potency [1] | outcome [11] | Potency [7] | outcome [8]

Clc1cccc(SC2CCNCC2)n1
inactive: Potency [1] | outcome [11] | outcome [6] | Potency [7]

O=[N+]([O-])O[C@H]1CO[C@H]2[C@@H]1OC[C@H]2O[N+](=O)[O-]
inactive: Potency [1] | Potency [2] | Potency [3] | Potency [4] | Potency [5] | outcome [6] | Potency [7]

O=C1OC(CCN2CCCCC2)OC1(c1ccccc1)c1ccccc1 (stereo unspecified)
inactive: Potency [1] | outcome [11] | outcome [6] | Potency [7] | Potency [10]

COC(=O)C(Cl)C(=O)OC
inactive: outcome [11] | outcome [6] | Potency [7] | outcome [8]

CC(=O)OCC1=C(C(=O)O)N2C(=O)[C@@H](N)[C@H]2SC1
inactive: outcome [11] | outcome [6] | Potency [7]

CCCCCCCCCC(=O)O[C@H]1CC[C@H]2[C@@H]3CCC4=CC(=O)CC[C@@H]4[C@H]3CC[C@]12C
inactive: outcome [11] | outcome [6] | Potency [7] | Potency [10] | outcome [8]

CCCCCCC(=O)CCCCCC/C=C/C[C@@H](O)[C@H](O)[C@@](N)(CO)C(=O)O
inactive: outcome [11] | outcome [6] | Potency [7]

CCN1CCC[C@H]1CNC(=O)c1cc(S(N)(=O)=O)ccc1OC
inactive: Potency [2] | Potency [3] | Potency [4] | Potency [5]

Cc1cnc(NC(=O)C2=C(O)c3ccccc3S(=O)(=O)N2C)s1
inactive: Potency [2] | Potency [3] | Potency [4]

CC(C)=CCC/C(C)=C/CC/C(C)=C/CCC(=O)OC/C=C(\C)CCC=C(C)C
inactive: Potency [2] | Potency [3] | Potency [4]

c1ccc(CN2CCNCC2)cc1
inactive: Potency [1] | outcome [6] | Potency [7] | outcome [8]

C[C@H]1[C@@H]2Cc3ccc(O)cc3[C@@]1(C)CCN2C
inactive: outcome [11] | outcome [6] | Potency [7] | outcome [12] | outcome [8]
active: Potency [13] 22.4 µM

Clc1ccccc1N1CCNCC1
inactive: Potency [1] | outcome [6] | Potency [7] | outcome [8]

O=C(O)C(S)C(S)C(=O)O (stereo unspecified)
inactive: Potency [2] | Potency [3] | Potency [4] | Potency [5]

CC[C@@]1(O)C(=O)OCc2c1cc1n(c2=O)Cc2c-1nc1ccccc1c2/C=N/OC(C)(C)C
inactive: Potency [2] | Potency [3] | Potency [4]

CCOC(=O)c1ccc(OCCN2C[C@H](O)[C@@H](O)[C@H](O)[C@H]2CO)cc1
inactive: Potency [2] | Potency [3] | Potency [4] | Potency [5]

CCCCC/C=C\C/C=C\C/C=C\C/C=C\CCCC(=O)NCC(=O)O
inactive: outcome [11] | outcome [15] | outcome [6] | Potency [7] | Potency [10]
